DT40 TDP1 CPT = qHTS for Inhibitors of human tyrosyl-DNA phosphodiesterase 1 (TDP1): qHTS in cells in presence of CPT; chicken DT40 Tdp1-/-;hTDP1 cells + 20 nM CPT, ATP luminescence, 48 h; Potency, µM (series often up to 46.2 µM), usual class: inhibitors; actives 12% (n = 420,000); AID 686979, 2013; also: nearly all actives have a fitted effect of over 55% in size
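Chicken DT40 Tdp1-/- cells stably complemented with human TDP1 were seeded at 400 cells/well in medium containing 20 nM camptothecin, exposed to pin-transferred compounds, and grown at 37 °C for at least 48 hr. Viability was read as ATP luminescence.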
TGFb SMAD3 inh = qHTS for Inhibitors of TGF-b. AID 588855, 2011. Potency, µM (top dose mostly 46.1 µM), usual class: inhibitors. actives 1.2% (n = 410,000). HepG2 CAGA-GFP TGF-b/SMAD3 reporter, GFP fluorescence, 18 h; TGF-beta stimulated, 500 pg/mL final; also: nearly all actives have a fitted effect of over 65% in size
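HEPG2 CAGA-GFP, 1000 cells/well; 2 h settle, 37 C; cpd via pin tool; TGF-b 500 pg/mL final; 18 h, 37 C; GFP imaging ex488/em500-530; %Activity normalised to -TGF-b and +DMSO controls; CRC fit, curve class.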
DT40 TDP1 no CPT = qHTS for Inhibitors of human tyrosyl-DNA phosphodiesterase 1 (TDP1): qHTS in cells in absence of CPT. actives 15% (n = 420,000). DT40 Tdp1-/- hTDP1 cells, no CPT, ATP luminescence, 48 h. Potency, µM (highest dose often 46.2 µM), most hits filed as inhibitors; also: nearly all actives have a fitted effect of over 55% in size
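Cells were dispensed at 400 per well, compounds added by pin tool, plates incubated ≥48 hr at 37 °C, then CellTiter-Glo added for 30 min at room temperature before luminescence reading. Line: DT40 Tdp1-/- complemented with hTDP1; camptothecin omitted.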
TDP1 inh = qHTS Assay for Inhibitors of Tyrosyl-DNA Phosphodiesterase (TDP1); recombinant TDP1, AlphaScreen DNA substrate cleavage; Tyrosyl-DNA phosphodiesterase 1 (Homo sapiens), Q9NUW8; Potency, µM (top dose mostly 130 µM), hits mostly inhibitors; actives 0.28% (n = 350,000); also: nearly all actives have a fitted effect of over 40% in size
Target sequence (Q9NUW8 whole entry, looked up): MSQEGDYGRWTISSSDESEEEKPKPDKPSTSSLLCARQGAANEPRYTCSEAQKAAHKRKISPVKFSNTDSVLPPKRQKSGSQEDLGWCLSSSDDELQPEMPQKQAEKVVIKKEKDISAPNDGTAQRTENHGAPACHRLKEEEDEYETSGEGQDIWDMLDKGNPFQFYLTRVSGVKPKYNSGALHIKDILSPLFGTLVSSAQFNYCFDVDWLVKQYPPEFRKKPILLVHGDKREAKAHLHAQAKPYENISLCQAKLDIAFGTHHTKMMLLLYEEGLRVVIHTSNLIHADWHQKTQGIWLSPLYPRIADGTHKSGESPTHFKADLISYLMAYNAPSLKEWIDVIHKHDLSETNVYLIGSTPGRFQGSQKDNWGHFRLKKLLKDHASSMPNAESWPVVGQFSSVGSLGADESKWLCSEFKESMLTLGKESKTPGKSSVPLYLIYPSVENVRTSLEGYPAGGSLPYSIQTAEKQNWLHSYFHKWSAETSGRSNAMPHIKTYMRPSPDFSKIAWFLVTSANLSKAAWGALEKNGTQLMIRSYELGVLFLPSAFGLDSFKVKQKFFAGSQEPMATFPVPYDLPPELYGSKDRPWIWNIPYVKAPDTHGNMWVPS
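Recombinant human Tdp1 (E. coli-expressed, 1 nM final) preincubated with compounds 15 min at room temperature, then 5'-biotin/3'-phosphotyrosine-FITC DNA substrate (15 nM final) added for 5 min. AlphaScreen beads (10 ug/ml final) added 10 min; cleavage lowers signal.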
IL1B secr inh = qHTS for Inhibitors of Inflammasome Signaling: IL-1-beta AlphaLISA Primary Screen. THP-1 LPS/ATP IL-1B secretion, AlphaLISA, 16 h; hits give low values. activity change, % at 57.5 µM. actives 4.7% (n = 360,000). AID 743279, 2014; in the data active = activity change below about -50%; inconclusive = mostly about -30% to -49%
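Secreted IL-1B measured by AlphaLISA bead assay after 16 h compound exposure of THP-1 cells; compounds (final up to 57.5 uM) added 1 h before LPS (250 ng/mL) and ATP (1.25 mM) stimulation; lower signal means less secretion.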
HepG2 tox = qHTS for Inhibitors of TGF-b: Cytotox Counterscreen. AID 588856, 2011. HepG2 CAGA-GFP viability, ATP luminescence, 18 h. Potency, µM (titrated, usually from 46.1 µM), hits mostly cytotoxic. actives 0.76% (n = 410,000)
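CellTiter-Glo luminescence gave cytotoxicity after 18 hours at 37 degrees C. The cells were HepG2 CAGA-GFP in 1% FBS DMEM, stimulated with 500 pg/mL TGF-beta after compound addition. %Activity was normalised to no-cell wells (complete cell-killing) and DMSO (no toxicity), and curves were fitted and classified.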
Large screens that a line does not name were inactive; ! = not active in a repeat. Sampled rows, rich in hits. Any-hit rate of the full collection: about 19%. Unless noted, calls follow the shape of the dose curve; as a rule, active = well fitted curve in the direction sought with a large enough effect; inconclusive = small, poorly fitted or top-dose-only effect, or another doubt; inactive = no such curve, though single readings can be large; an effect the other way counts as inactive or inconclusive.

CCN(CC)S(=O)(=O)c1ccc(N2CCOCC2)c(NC(=O)Cc2ccc(Cl)cc2)c1	DT40 TDP1 CPT inconclusive, DT40 TDP1 no CPT inconclusive
O=C(c1cc(COc2ccc(F)cc2Cl)on1)N1CCCCCC1	DT40 TDP1 CPT inconclusive, DT40 TDP1 no CPT inconclusive
CC(NC(=S)Nc1ccc(OC(F)F)cc1OC(F)F)C(C)(C)C (centres undefined)	DT40 TDP1 CPT inconclusive, TGFb SMAD3 inh inconclusive, DT40 TDP1 no CPT inconclusive, IL1B secr inh -90.7
CC(C)NC(=O)c1sc2ncccc2c1-n1cccc1	DT40 TDP1 CPT inconclusive, DT40 TDP1 no CPT 2.6µM (no result: IL1B secr inh)
CCN1C(=O)[C@@H]2[C@@H](c3ccc(-c4ccc(F)cc4)cc3)N3CCCC[C@@]3(C(=O)OC)[C@@H]2C1=O	DT40 TDP1 CPT inconclusive, DT40 TDP1 no CPT 23.1µM
COc1ccc(C(=O)CCc2ccccc2)cc1	IL1B secr inh -52.4 (no result: TDP1 inh)
O=c1[nH]c(Nc2ccccc2)cc2cc(Br)ccc12	DT40 TDP1 CPT inconclusive, DT40 TDP1 no CPT 18µM (no result: TDP1 inh)
Cc1c(F)cccc1Cn1cnc2c(cnn2C(C)(C)C)c1=O	none (no result: DT40 TDP1 CPT, DT40 TDP1 no CPT, TDP1 inh, IL1B secr inh)
Cc1ccc(NC(=O)CN(C)C(=O)c2cccc(S(=O)(=O)N3CCc4ccccc43)c2)cc1	DT40 TDP1 CPT 20.6µM, TGFb SMAD3 inh inconclusive, DT40 TDP1 no CPT 16.4µM
CN(C)c1ncc2ncc(=O)n(Cc3ccc(F)cc3)c2n1	DT40 TDP1 CPT 10µM, DT40 TDP1 no CPT 21µM (no result: TGFb SMAD3 inh, TDP1 inh, IL1B secr inh, HepG2 tox)
CC(C)Sc1cc(N2CCOCC2)nc(-c2ccccc2)n1	DT40 TDP1 CPT 23.1µM, DT40 TDP1 no CPT 16.4µM, IL1B secr inh inconclusive
Cc1cc(N2CCN(c3ccc(F)cc3)CC2)nc2cc(O)ccc12	DT40 TDP1 CPT 23.1µM, DT40 TDP1 no CPT 14.6µM
Cc1cnc(-n2ncc(C(=O)NCC3COCCO3)c2C2CC2)nc1-c1cccs1 (centres undefined)	none (no result: TGFb SMAD3 inh, TDP1 inh, IL1B secr inh, HepG2 tox)
Cc1cc(NC(=O)CSc2ccc(-c3ccc(Br)cc3)nn2)no1	none
CNc1cc(-n2nc(C)cc2-c2ccccc2)ncn1	none
CC(C)CC(CO)N1CCN(C(=O)c2cccc(C(F)(F)F)c2)CCC1=O (centres undefined)	none
O=C(Nc1cccc(Cl)c1Cl)c1ccc2c(c1)N(Cc1cccc(Cl)c1)C(=O)c1ccccc1S2(=O)=O	none (no result: DT40 TDP1 CPT, DT40 TDP1 no CPT, IL1B secr inh)
CCS(=O)(=O)N1CCc2cc(C(=O)Nc3ccc(C)c(Cl)c3)ccc21	DT40 TDP1 CPT 18.4µM, TGFb SMAD3 inh inconclusive, DT40 TDP1 no CPT 13µM (no result: IL1B secr inh)
Cc1ccnc(NC(=O)c2cnc(Cl)c(Cl)c2)c1	none
CC(C)CCn1c(=O)c2ccccc2n2c(CCl)nnc12	DT40 TDP1 CPT inconclusive, DT40 TDP1 no CPT 23.1µM (no result: IL1B secr inh)
COc1ccc(C(=O)N(C)c2ccccc2C(=O)NCCc2ccccc2)cc1	DT40 TDP1 CPT 4.11µM, DT40 TDP1 no CPT 2.91µM
Cc1ccc2cc(C#N)c(SCC(=O)N3CCCc4ccccc43)nc2c1	none
Cc1nc2c3ccccc3nc(NNC(=O)CCC(=O)N3CCN(c4ccccc4)CC3)n2n1	DT40 TDP1 CPT inconclusive, DT40 TDP1 no CPT inconclusive
COc1cc(OC)c(OC)cc1CN1CCc2nc(N3CCN(c4ncccn4)CC3)ncc2C1	DT40 TDP1 CPT 16µM, TGFb SMAD3 inh inconclusive, DT40 TDP1 no CPT 23µM (no result: IL1B secr inh)
CCCN1CCCc2cc(CN(CCCN3CCOCC3)C(=O)Nc3ccc(CC)cc3)ccc21	DT40 TDP1 CPT 23.1µM, TGFb SMAD3 inh inconclusive, DT40 TDP1 no CPT 20.6µM (no result: IL1B secr inh)
COc1ccccc1OCCNC(=O)c1ccco1	none
CN(C)CCCN(C(=O)c1ccc(S(=O)(=O)N(C)Cc2ccccc2)cc1)c1nc2cc3c(cc2s1)OCO3	TGFb SMAD3 inh inconclusive, DT40 TDP1 no CPT 16µM, IL1B secr inh -51

Source: PubChem
